The list is not random: actives were taken first. Their share in the collection is about 7.5%.
SMN2 splice up = increases expression of the SMN2 splice variant. HEK293 SMN2-luciferase splicing reporter, luminescence, 30-36 h. Potency, µM (highest dose often 46.1 µM), for inactives: at the top dose activity change, positive = activation, usual class: activators. hit rate 2.8% among 210,000; further: % of control where 0% means no effect; nearly all actives have a fitted effect of over 55% in size
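qHTS luciferase splicing reporter: luminescence rises when SMN2 exon 7 is included in transfected HEK293 cells. Compound exposure lasted 30-36 h at 37C, with 4.5 mM final sodium butyrate as control, followed by a ONE-Glo read.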
NPC1 promoter act = NPC1 promoter activation; Huh7 NPC1 promoter luciferase reporter, 24 h; Potency, µM (series often up to 9.22 µM), for the others: top-dose activation, most hits filed as activators; hit rate 2.4% among 320,000; AID 485313; further: % of control where 0% means no effect; nearly all actives have a fitted effect of over 60% in size
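Compounds in DMSO were transferred onto Huh7 NPC1-luciferase reporter cells pre-incubated 2 h; after 24 h at 37 °C, Amplite reagent was dispensed and luminescence recorded 10 min later.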
Rab9 promoter act = Rab9 promoter activation; Huh7 Rab9 promoter-luciferase reporter, luminescence, 24 h; Potency, µM (top dose mostly 9.22 µM), without a hit: top-dose activation, negative = inhibition, most hits filed as activators; hit rate 2.8% among 320,000; further: % of control where 0% means no effect; nearly all actives have a fitted effect of over 60% in size
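Steps: seed 1500 Huh7 Rab9-luc cells per well, rest 2 h at 37 °C; add compound in DMSO; incubate 24 h; add luciferase reagent, 10 min ambient; read luminescence.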
Luc counter = Kinase-Glo luciferase inhibition (counter-screen). Q27757. Kinase-Glo luciferase, ATP luminescence, 8 min. Potency, µM (top dose mostly 38.3 µM), for inactives: top-dose activity change, negative = inhibition, most hits filed as inhibitors. hit rate 0.28% among 200,000. AID 1379; further: on the % scale 0 is the no-effect control and ±100 the full control effect; nearly all actives have a fitted effect of over 60% in size
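Compounds were added to a substrate mix at pH 7.2 (50 mM imidazole, 10 uM ATP, within the enzyme's linear range), followed by Kinase-Glo detection reagent; luminescence was measured after 8 minutes at ambient temperature.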
ELG1 genotoxic = induces genotoxicity in HEK293T cells with luciferase-tagged ELG1; hit rate 1.3% among 330,000; AID 504466; Potency, µM (series often up to 46 µM), inactives show top-dose activity change, positive = activation, most hits filed as activators; HEK293T ELG1-luciferase reporter, luminescence, 16 h; further: % of control where 0% means no effect; nearly all actives have a fitted effect of over 60% in size
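Screening used a luciferase reporter fused to human ELG1 in HEK293T cells. Luminescence was read on a CCD plate imager after 16 hr exposure and 30 min ONE-Glo incubation.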
FLuc modulator = counter-screen for miR-21 project: firefly luciferase inhibitors or activators; P08659; purified FLuc, Km substrates, luminescence inhibition; Potency, µM (top dose mostly 57.5 µM), for the others: top-dose activity change, negative = inhibition, usual class: inhibitors; hit rate 6.9% among 360,000; AID 588342;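 further: plate controls were vehicle for no effect and reference inhibitor for full effect; nearly all actives have a fitted effect of over 55% in size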
Target sequence (P08659 whole entry, looked up): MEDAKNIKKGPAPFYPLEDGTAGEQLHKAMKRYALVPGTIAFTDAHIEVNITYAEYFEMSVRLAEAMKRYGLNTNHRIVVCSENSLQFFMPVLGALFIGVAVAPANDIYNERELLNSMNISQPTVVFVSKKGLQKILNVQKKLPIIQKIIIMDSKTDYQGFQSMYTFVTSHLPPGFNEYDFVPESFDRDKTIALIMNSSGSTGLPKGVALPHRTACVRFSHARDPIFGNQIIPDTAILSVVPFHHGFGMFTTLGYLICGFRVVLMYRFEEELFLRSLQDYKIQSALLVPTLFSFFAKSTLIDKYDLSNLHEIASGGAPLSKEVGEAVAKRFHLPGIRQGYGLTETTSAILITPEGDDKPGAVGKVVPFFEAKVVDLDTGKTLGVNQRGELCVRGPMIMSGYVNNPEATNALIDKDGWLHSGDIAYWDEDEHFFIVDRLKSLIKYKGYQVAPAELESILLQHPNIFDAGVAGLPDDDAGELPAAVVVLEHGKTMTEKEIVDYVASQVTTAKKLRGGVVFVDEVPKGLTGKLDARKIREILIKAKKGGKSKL
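Purified P. pyralis luciferase (10nM final) with 10uM D-luciferin and 10uM ATP (Km levels) in 50mM Tris acetate pH 7.5, 10mM Mg acetate, 0.01% Tween-20, 0.05% BSA; qHTS 6-point titration, ~60 µM downward; luminescence read.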
* hit, by the source's call; ? = inconclusive; / = no result shown; [ ] = another dose, or the depositor's remark. The call rests on the fitted dose curve; in most records, active means well fitted curve in the direction sought with a large enough effect; inconclusive means small, poorly fitted or top-dose-only effect, or another doubt; inactive means no such curve, though single readings can be large; an effect the other way counts as inactive or inconclusive. Potency means the concentration at half of the fitted maximal effect.

SMILES	SMN2 splice up	NPC1 promoter act	Rab9 promoter act	Luc counter	ELG1 genotoxic	FLuc modulator
COC(=O)CSCc1nc(-c2ccc(C(=O)OC)cc2)oc1C	/	/	/	/	/	-21.8%
N#C/C(=C\c1ccc(OCc2cccc(C(=O)O)c2)cc1)C(=O)NCc1ccco1	/	0.355µM*	0.1µM*	/	?	30.1µM*
O=C(Nc1ccc(C(=O)N2CCN(c3cccc(Cl)c3)CC2)cc1)c1nsc2ccccc12	/	/	/	/	/	4.26µM*
COCCN(Cc1nc2ccccc2c(=O)[nH]1)C(=O)COc1cccc(C(C)=O)c1	/	-8.9%	11.3%	/	0.4%	-0.1%
O=C(N/N=C/c1ccccc1C(F)(F)F)c1ccc(O)cc1	27.8%	?	?	0.7%	?	10.7µM*
CC1CCCCC12NC(=O)N(CC(=O)c1ccc(Cl)s1)C2=O (stereo unspecified)	/	-1.6%	0.6%	/	-4.0%	2.2%
Cc1ccc(S(=O)(=O)Nc2ccccc2C(=O)c2ccc(C)c(C)c2)cc1	-1.3%[9.22 µM]	/	/	-6.0%[7.66 µM]	/	/
O=C(C1CCCCC1)N(Cc1cccnc1)c1nc2c(F)cccc2s1	/	/	/	/	/	-9.4%
Cc1cccc(NC(=O)/C(C#N)=C/c2cccc([N+](=O)[O-])c2)n1	/	-0.2%	-3.1%	/	-0.8%	?
COc1ccc(NC(=O)c2ccco2)cc1NC(=O)c1cccc(F)c1	/	-5.3%	-3.6%	/	-1.9%	?
Cc1ccc(C)c(S(=O)(=O)N/N=C/c2ccc(N3CCOCC3)cc2)c1	/	-1.1%	0.6%	/	-1.8%	0.8%
Cc1ccc(-c2nc3cc(C(C)C)ccc3o2)cc1NC(=O)c1cccs1	-5.7%	/	/	/	/	1.9µM*
Cc1ccc(CNC(=O)CN2C(=O)COc3ccc(S(=O)(=O)N4CCC(C)CC4)cc32)cc1	17.9%	/	/	/	/	-13.1%
COc1cc(/C=c2\sc3nc(-c4ccncc4)nn3c2=O)ccc1OC(C)=O	12.1%	0.4%	-2.7%	3.6%	3.9%	2.69µM*
O=C(O)/C=C/C(=O)Nc1cccnc1	8.7%	2.0%	-5.4%	-1.1%	4.5%	-1.3%
COc1ccccc1C(=O)NNC(=O)c1ccc(Br)o1	/	?	20.1%	/	?	16.9µM*
O=C1N=C(c2ccccc2)S/C1=C\c1cccs1	2.8%	23.9%	18.6%	-12.5%	?	3.79µM*
Cn1c(CO)nc2cc(N)ccc21	/	-0.5%	-0.2%	-1.6%	-0.9%	16.9µM*
CC(=O)/C(N=Nc1cc(C)ccc1O)=C(\C)O	/	22.5%	4.9%	-12.1%	2.1%	3.0%
Cc1ccc(O)c(C(=O)c2cc(C#N)c(=O)n(-c3nccs3)c2)c1	/	-1.7%	-0.9%	3.2%	-3.0%	-12.1%
COc1cc(/C=N/NC(=O)c2cccc([N+](=O)[O-])c2)ccc1O	6.2%	-1.0%	8.4%	6.0%	0.2%	-16.6%
COc1ccc(CNc2ncnc3c2cnn3-c2ccc(C)c(C)c2)cc1	/	/	/	/	/	-7.2%
Cc1ccc(SCC(=O)NCC2CCCO2)cc1 (stereo unspecified)	/	3.9%	6.4%	1.6%	3.8%	-5.9%
O=C(/C=C/c1ccco1)Nc1ccc(Oc2ccc(Cl)cc2)cc1	-27.7%	-5.4%	1.0%	-1.7%	-4.8%	-16.8%
Cc1nc2ccccc2c(=O)n1/N=C/c1ccccc1Cl	/	?	?	/	?	10.7µM*
SMILES	SMN2 splice up	NPC1 promoter act	Rab9 promoter act	Luc counter	ELG1 genotoxic	FLuc modulator
O=C(O)Cc1sc(N/N=C\c2ccncc2)nc1-c1ccccc1	/	-4.7%	-5.0%	/	-1.0%	15.1µM*
COc1cc2ccccc2cc1C(=O)Nc1ccc(Cl)c(-c2nc3ccccc3o2)c1	-1.7%	/	/	/	/	-7.8%
O=C(NCc1ccccc1Cl)c1nnc(CS(=O)(=O)c2ccccc2)o1	/	-1.7%	0.7%	/	2.6%	0.8%
COc1ccc(Nc2cc(Nc3cccc(OC)c3)ncn2)cc1	/	?	?	/	?	2.69µM*
O=C(NCCc1ccccc1)c1ccco1	12.6µM*	?	?	-6.5%	?	?
Cc1cc(C)cc(NC(=O)c2cc(C)nc3ccccc23)c1	/	-5.8%	1.1%	/	6.3%	8.3%
CC(C)CNC(=S)N(CCO)Cc1cc2cc3c(cc2[nH]c1=O)OCO3	/	0.0%	0.3%	/	1.1%	-1.9%
COc1ccc(-c2cc3c(=O)n(CC(=O)N4CCN(C)CC4)ncn3n2)cc1	/	?	5.01µM*	/	?	2.39µM*
Cc1ccc(/C(O)=C/c2nc3ccccc3oc2=O)cc1	/	-2.8%	-0.7%	/	-5.8%	3.01µM*
COc1ccc(CC(=O)O/N=C(\N)c2ccc(OC)cc2)cc1	/	9.5%	23.8%	/	6.5%	?
COCCNC(=O)Cc1c(C)c2c(cc(C)c3c(C(C)(C)C)coc32)oc1=O	/	-19.4%	-7.7%	/	3.5%	2.69µM*
Cc1ccc(Cc2cn3cc(-c4ccccc4)nc3s2)cc1	2.82µM*	/	/	/	/	0.151µM*
COc1ccc2nc(NC(=O)CSc3nc(SC)ns3)sc2c1	?	20.3%	?	-1.5%	13.6%	?
CCOCCCNC(=O)C1CCN(c2nn3cc(-c4ccc(F)cc4)nc3s2)CC1	/	/	/	/	/	-17.9%
S=C(Nc1ccccn1)c1ccccn1	20µM*	2.82µM*	2.51µM*	-21.4%	12.6µM*	7.57µM*
Cc1cc(C(=O)C(C)OC(=O)c2ccc(NC(=O)CC#N)cc2)c(C)n1-c1ccccc1 (stereo unspecified)	/	0.6%	-3.3%	/	29.5%	16.9µM*
Nc1ccc(Nc2nc(-c3cc4ccccc4oc3=O)cs2)cc1	?	?	?	-0.9%	?	2.39µM*
Oc1ccc(-c2csc(Nc3ncccn3)n2)cc1	25.1µM*	2µM*	0.562µM*	-4.5%	4.61µM*	3.01µM*
O=C(Nc1cccc(S(=O)(=O)NC2=NCCC2)c1)c1ccc(OC(F)F)cc1	/	-3.0%	-0.4%	/	-0.2%	10.7µM*
C=CCN(CC=C)c1cnn(-c2nc3ccccc3[nH]2)c(=O)c1Cl	/	2µM*	0.708µM*	14.1µM*	?	6.01µM*
Cc1ccc(C(=O)Nc2sc3c(c2C(=O)O)CCCC3)o1	/	?	?	/	4.1%	12µM*
CCCOC1(C(F)(F)F)NC(=O)N(c2cccc(Cl)c2)C1=O (stereo unspecified)	-0.9%	/	/	/	/	-2.1%
CCOc1ccc(-c2cc(CCCC(=O)Nc3cccc(OC)c3)no2)cc1	12.0%	-19.2%	-20.7%	2.2%	4.8%	6.75µM*
CC(NC(=O)COC(=O)CNC(=O)c1ccc(-c2ccccc2)cc1)c1ccccc1 (stereo unspecified)	/	6.5%	8.9%	/	-2.0%	16.9µM*
COc1cc(-c2nc(Cc3ccccc3Cl)no2)cc(OC)c1OC	-22.0%	2.1%	0.4%	-1.7%	-2.4%	-0.5%
O=C(OC(c1ccccc1)c1nccc2ccccc12)c1cccc([N+](=O)[O-])c1 (stereo unspecified)	-2.3%	16.3%	14.6%	0.7%	?	?

Compound activity (PubChem BioAssay)
